Measurements published in the supplement of paper PMC13380429.

Experiments:
[1] = system: Vero E6 infected with SARS-CoV-2; assay: morphology score (similarity to uninfected cells); higher = more like uninfected cells; details: 24 h
[2] = system: Vero E6 infected with SARS-CoV-2; assay: SARS-CoV-2 infection rate relative to infected DMSO; higher = more infection, active = 60 or less; details: 24 h

Structure (SMILES) | morphology score [1] | SARS-CoV-2 infection rate [2]
Cc1cccc(C)c1OCC(=O)N[C@@H](Cc1ccccc1)[C@@H](O)C[C@H](Cc1ccccc1)NC(=O)[C@H](C(C)C)N1CCCNC1=O [lopinavir] (10 µM) | 0.184 | 105% (inactive)
O=C(O)c1cc(O)c2c(c1)C(=O)c1cccc(O)c1C2=O [rhein] (10 µM) | 0.272 | 99.5% (inactive)
C[C@H]1[C@H](OC(=O)CCC(=O)O)O[C@@H]2O[C@@]3(C)CC[C@H]4[C@H](C)CC[C@@H]1[C@@]24OO3 [artesunate] (0.833333 µM) | 0.157 | 97% (inactive)
O[C@H]1[C@H](O)[C@@H](O)[C@H](O)[C@@H](O)[C@H]1O [inositol] (10 µM) | -0.166 | 95.5% (inactive)
O=C(O)CNC(=O)C(CS)Cc1ccccc1 (stereo not given) [thiorphan] (10 µM) | 0.106 | 98.5% (inactive)
[Cl][Ti][Cl].c1cc[cH-]c1.c1cc[cH-]c1 [titanocene-dichloride] (10 µM) | 0.163 | 84% (inactive)
Cc1ccc(Cl)c(OCC(O)CNC(C)(C)C)c1 (stereo not given) [bupranolol] (10 µM) | -0.00864 | 111% (inactive)
Cc1ccc(C(=O)c2ccc(CC(=O)O)n2C)cc1 [tolmetin] (10 µM) | 0.0813 | 106% (inactive)
O=C(NCc1ccccc1)OCCO [buramate] (10 µM) | 0.237 | 84.5% (inactive)
C=CC(=O)c1ccc2ccccc2c1 [JAK3-inhibitor-V] (10 µM) | 0.0151 | 102% (inactive)
Oc1nc(O)c2cn[nH]c2n1 [oxypurinol] (10 µM) | -0.157 | 111% (inactive)
CC(C)NC[C@@H](C(=O)N1CCN(c2ncnc3c2[C@H](C)C[C@H]3O)CC1)c1ccc(Cl)cc1 (10 µM) | 0.0963 | 96% (inactive)
CC1(CN2CCC(n3c(=O)[nH]c4ccccc43)CC2)OCc2ccccc2-n2cccc21 (stereo not given) [zaldaride] (10 µM) | -0.152 | 112% (inactive)
N[C@@H](Cc1cc(CP(=O)(O)O)cc(-c2ccccc2Cl)c1)C(=O)O (10 µM) | 0.0155 | 97.5% (inactive)
Cc1ccc(S(=O)(=O)Cc2nc(-c3ccc(C(=O)NCc4cccnc4)cc3)oc2C)cc1 (0.833333 µM) | -0.146 | 93% (inactive)
OC[C@H]1O[C@@H](Oc2cc(O)cc(/C=C/c3ccc(O)cc3)c2)[C@H](O)[C@@H](O)[C@@H]1O [polydatin] (10 µM) | 0.0104 | 104% (inactive)
COc1cc2nccc(Oc3ccc(NC(=O)NC4CC4)c(Cl)c3)c2cc1C(N)=O [lenvatinib] (10 µM) | 0.239 | 100% (inactive)
C[C@H](Oc1cc(-c2cnn(C3CCNCC3)c2)cnc1N)c1c(Cl)ccc(F)c1Cl [crizotinib-(S)] (10 µM) | 0.602 | 23% (active)
Cn1cc(C[C@@H](N)C(=O)O)c2ccccc21 [indoximod] (10 µM) | 0.183 | 110% (inactive)
COc1ccc2[nH]c(C(=O)c3ccccc3)cc2c1 (0.833333 µM) | -0.112 | 110% (inactive)

Structure (SMILES) | morphology score [1] | SARS-CoV-2 infection rate [2]
CCCC(=O)Nc1ncnc2c1ncn2[C@@H]1O[C@@H]2COP(=O)(O)O[C@H]2[C@H]1OC(=O)CCC [bucladesine] (10 µM) | 0.0459 | 104% (inactive)
COc1cc(/C=C/C(N)=O)cc(OC)c1OC [cintriamide] (10 µM) | -0.0883 | 110% (inactive)
Cn1ncnc1[C@H]1c2n[nH]c(=O)c3cc(F)cc(c23)N[C@@H]1c1ccc(F)cc1 [talazoparib] (0.833333 µM) | -0.223 | 113% (inactive)
O=C(c1ccc(F)c(F)c1Nc1ccc(I)cc1F)N1CC(O)([C@@H]2CCCCN2)C1 [cobimetinib] (0.833333 µM) | -0.272 | 116% (inactive)
CCN(CC)Cc1nccn1-c1ccc([N+](=O)[O-])cc1C(=O)c1ccccc1Cl [nizofenone] (10 µM) | 0.148 | 98% (inactive)
CCCOc1ccc2[nH]c(NC(=O)OC)nc2c1 [oxibendazole] (10 µM) | -0.158 | 118% (inactive)
CC1(C)O[C@@H]2C[C@H]3[C@@H]4CCC5=CC(=O)C=C[C@]5(C)[C@@]4(F)[C@@H](O)C[C@]3(C)[C@]2(C(=O)CO)O1 (10 µM) | 0.0142 | 109% (inactive)
CC(C)NNC(=O)c1ccncc1 [iproniazid] (10 µM) | 0.0745 | 108% (inactive)
COc1ccc(-c2cc(=O)c3c(O)cc(O)cc3o2)cc1O [diosmetin] (10 µM) | 0.205 | 106% (inactive)
O=C(O)c1ccccc1-c1ccc(C(F)(F)F)cc1 [xenalipin] (10 µM) | 0.0335 | 102% (inactive)
O=[N+]([O-])c1ccc2c(c1)S(=O)(=O)C=C2 [stattic] (0.833333 µM) | 0.148 | 100% (inactive)
COc1cc2c(cc1OC(C)C)[C@H](c1ccc(Cl)cc1)N(c1ccc(N(C)C[C@H]3CC[C@H](N4CCN(C)C(=O)C4)CC3)cc1)C(=O)C2 (0.833333 µM) | 0.244 | 93.5% (inactive)
NC(=O)N/N=C/c1ccc(Oc2ccc(F)cc2)cc1 (10 µM) | -0.137 | 112% (inactive)
C[C@@H]1C(=O)O[C@H]2C[C@@]34[C@H]5C[C@@H](C(C)(C)C)[C@]36[C@@H](OC(=O)[C@@H]6O)O[C@@]4(C(=O)O5)[C@]21O [Ginkgolide A] (10 µM) | -0.0141 | 114% (inactive)
NCCC[C@H](N)C(=O)O [ornithine] (10 µM) | 0.101 | 96.5% (inactive)
COC(=O)c1cc(OC)c2c(c1-c1c(CO)cc(OC)c3c1OCO3)OCO2 [bicyclol] (10 µM) | 0.199 | 88% (inactive)
CS(=O)(=O)c1ccc(-c2nnc(/C=C/c3nnc(-c4ccc(C#N)cc4)o3)n2-c2ccccc2Cl)nc1 (10 µM) | 0.0833 | 99% (inactive)
CC(C)(C)c1ccc(S(=O)(=O)Nc2ccc(Cl)cc2C(=O)c2cc[n+]([O-])cc2)cc1 [vercirnon] (10 µM) | 0.0488 | 98.5% (inactive)
CCC(=O)NO (10 µM) | 0.00785 | 112% (inactive)
Nc1ncnc2c1c(COc1cccc(Cl)c1)nn2C1CCOCC1 (10 µM) | 0.00558 | 104% (inactive)

Structure (SMILES) | morphology score [1] | SARS-CoV-2 infection rate [2]
CC(=O)N[C@H]1[C@@H](O)[C@H](O)[C@@H](CO)O[C@@H]1O [N-acetylmannosamine] (10 µM) | 0.18 | 100% (inactive)
CC(C)(C)CC(C)(C)c1cc(Cc2cc(C(C)(C)CC(C)(C)C)cc(-n3nc4ccccc4n3)c2O)c(O)c(-n2nc3ccccc3n2)c1 [bisoctrizole] (10 µM) | -0.0457 | 114% (inactive)
CCCN(C/C=C/I)[C@H]1CCc2ccc(O)cc2C1 [7-hydroxy-PIPAT] (10 µM) | -0.0984 | 118% (inactive)
CC(C)Nc1nc2cc(Cl)c(Cl)cc2n1[C@H]1O[C@@H](CO)[C@H](O)[C@@H]1O [maribavir] (10 µM) | -0.0681 | 122% (inactive)
Cc1ccc2c(c1)C(=O)[C@]1(O)CCN(c3ccccc3)C1=N2 (racemic) [blebbistatin-(+/-)] (10 µM) | 0.464 | 90.8% (inactive)
Cc1nc(N)sc1CCN [amthamine] (10 µM) | 0.148 | 92.5% (inactive)
Nc1ccc(C(=O)NCC(=O)O)cc1 [4-aminohippuric-acid] (10 µM) | -0.0582 | 108% (inactive)
C[C@@H]1CC(=O)c2c(ccc3c2C(=O)c2cccc(O)c2C3=O)C1 [ochromycinone] (10 µM) | -0.0461 | 105% (inactive)
CCCCCCCCCCCCCCCc1cccc(OCC(=O)NCCO)c1 (10 µM) | -0.00804 | 106% (inactive)
CC(CN(C)C)C(C)(O)Cc1ccc(Cl)cc1 (stereo not given) [clobutinol] (10 µM) | 0.00198 | 109% (inactive)
CCOC(=O)CNC(=O)[C@@H]1CCCN1C(=O)Cc1ccccc1 (10 µM) | -0.0562 | 104% (inactive)
C=CCN1CC[C@]23c4c5ccc(O)c4O[C@H]2/C(=N/NC(=O)c2ccccc2)CC[C@@]3(O)[C@H]1C5 [naloxone-benzoylhydrazone] (10 µM) | 0.0722 | 110% (inactive)
C#C[C@]1(O)CC[C@H]2[C@@H]3CCc4cc(OC5CCCC5)ccc4[C@H]3CC[C@@]21C [quinestrol] (10 µM) | -0.0318 | 102% (inactive)
C[C@]12CCC(=O)C=C1CC[C@@H]1[C@@H]2C(=O)C[C@]2(C)C(=O)CC[C@@H]12 [adrenosterone] (10 µM) | -0.109 | 97.5% (inactive)
CC[C@H]1OC(=O)C[C@@H](O)[C@H](C)[C@@H](O[C@@H]2O[C@H](C)C[C@H](N(C)C)[C@H]2O)[C@@H](CC=O)C[C@@H](C)C(=O)/C=C/[C@]2(C)O[C@H]2[C@@H]1C [rosamicin] (10 µM) | 0.129 | 96% (inactive)
CC(=O)[C@@]1(O)CC[C@H]2[C@@H]3C[C@H](C)C4=CC(=O)C=C[C@]4(C)[C@@]3(F)[C@@H](O)C[C@@]21C [fluorometholone] (10 µM) | 0.02 | 110% (inactive)
COc1cc2c(cc1F)C(c1ccccc1Cl)=Nc1c(n[nH]c1C)N2 (10 µM) | -0.191 | 104% (inactive)
Cc1nc2c([nH]1)-c1ccccc1N(C(=O)c1ccc(NC(=O)c3ccccc3-c3ccccc3)cc1)CC2 [conivaptan] (10 µM) | 0.193 | 107% (inactive)
O=C(O)CNC(=O)C1C(=O)N(C2CCCCC2)C(=O)N(C2CCCCC2)C1=O [daprodustat] (10 µM) | 0.206 | 81.5% (inactive)
CC(C)CCNC(=O)[C@H](CC(C)C)NC(=O)[C@H]1O[C@@H]1C(=O)O [loxistatin-acid] (10 µM) | 0.296 | 88% (inactive)
